# Values joined by “and” are separate entries in the source; they are usually repeats but may differ in a detail not shown here. Equal entries are not always repeated. The panel holds about 83,000 compounds, 20% with a hit somewhere; the sample as a whole holds those more often.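 The endpoint reported here, percent growth, reads 100 for growth as untreated, 0 for no net growth and -100 for all cells dead.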 Active and inactive are the calls of the source. The calls were made as follows: active = growth percent below 10; inactive = the rest.
# Test system: SK-OV-3 ovarian
# Test: NCI-60 one-dose screen, 48 h (100 = growth as untreated, 0 = no growth, -100 = all killed)
# Details: 10 µM unless noted
row,SMILES,growth
1,Cc1ccc(Cl)cc1NC(=O)N/C(N)=N/c1nc2ccccc2s1,-25.6% (active)
2,Nc1cc(-c2c[nH]c3ccc(Cl)cc23)nc2cc(-c3c[nH]c4ccccc34)nn12,5.29% (active)
3,COc1cc(CNC(=O)C[C@H](C)CCC=C(C)C)ccc1OCc1cn(-c2ccc(Cl)c(Cl)c2)nn1,99% (inactive)
4,C[C@@H](Nc1c(C#N)cnc2ccc(-c3cnc4[nH]ncc4c3)cc12)c1ccccc1,19.5% (inactive)
5,COc1ccc(C2=NN(C(=O)[C@H]3[C@@H](c4ccco4)c4sc(=O)[nH]c4S[C@@H]3C)C(c3ccc4ccccc4c3)C2)cc1 (stereo partly drawn),84.6% (inactive)
6,Cc1cc(C)c2[nH]c(=O)c(C(c3nnnn3Cc3ccc4c(c3)OCO4)N3CCN(C)CC3)cc2c1 (stereo not drawn),111% (inactive)
7,COc1ccc(NC(=O)N/N=C/c2c[nH]c3ccccc23)cc1,37.5% (inactive)
8,COc1ccc2[nH]c(O)c(N=NC(=O)c3ccc4nc(-c5ccc(Cl)cc5)[nH]c4c3)c2c1,90.8% (inactive)
9,Cc1ccc(O)cc1Nc1nc(SCCN2CCOCC2)nc2c1cnn2CC(Cl)c1ccc(Br)cc1 (stereo not drawn),43.9% (inactive)
10,CCOc1ccccc1[C@H]1C(C(=O)c2ccc(Cl)cc2)C2(N[C@@H]1c1ccccc1)C(=O)Nc1ccc(Br)cc12 (stereo partly drawn),24.4% (inactive)
11,CC1(C)CC(=O)C2=C(C1)OC(N)=C(c1nc3ccccc3[nH]1)C2c1ccc(Cl)cc1 (stereo not drawn),111% (inactive) and 108% (inactive)
12,COc1ccc(-c2cc(C(=O)N=Nc3c(O)[nH]c4ccc(Cl)cc34)c3ccccc3n2)cc1OC,154% (inactive)
13,COc1ccc2c(c1)c(-c1cc(N)n3nc(-c4c[nH]c5ccccc45)cc3n1)cn2C,-55.6% (active)
14,Cc1ccc2c(c1)nc(-c1ccccc1)n2CC(=O)N=Nc1c(O)[nH]c2ccc(Cl)cc12,-72.6% (active)
15,CS(=O)(=O)Nc1cccc(-n2c(COc3ccc(OC(F)(F)F)cc3)nc3ccccc32)c1,76% (inactive) and 95.4% (inactive)
16,Oc1ccc(Cl)c(Nc2nc(SCCN3CCOCC3)nc3c2cnn3CC(Cl)c2ccc(Br)cc2)c1 (stereo not drawn),65.8% (inactive)
17,COc1ccccc1NC(=O)N/N=C/c1c[nH]c2ccccc12,26.2% (inactive)
18,Nc1cccc(-n2c(COc3ccc(I)cc3)nc3ccccc32)c1,64.7% (inactive) and 102% (inactive)
19,O=C1CCC(N2C(=O)c3cccc(NCCCCCC(=O)N4CCN(c5ccc6nc7c(nc6c5C(F)(F)F)C(=O)c5ncccc5C7=O)CC4)c3C2=O)C(=O)N1 (stereo not drawn),-66.9% (active)

row,SMILES,growth
1,OCCn1cc(-c2nc3ccc4[nH]ncc4c3c3c2CCCC3)cn1,14.6% (inactive)
2,Cc1ccc(N=Nc2c(N)nn3c(-c4cc5cc(Br)ccc5oc4=O)ccnc23)cc1,98.6% (inactive)
3,COc1ccc(C(=O)C[n+]2cccc3c4ccccc4ccc32)cc1,50.1% (inactive)
4,CCCCCCCCCc1ccc(C(=O)Nc2cc(C)ccc2C(=O)OC)cc1,107% (inactive)
5,Cc1nc(Nc2ccccn2)sc1C1=NNC(c2ccccc2F)C1 (stereo not drawn),98.3% (inactive)
6,NS(=O)(=O)c1ccc(Nc2nc(N/N=C/c3cc(Br)c(O)c(Br)c3)nc(Nc3ccccc3)n2)cc1,99.7% (inactive)
7,C=CC(=O)Nc1ccc(C(=O)/C=C/c2ccc(N(C)C)cc2)c(O)c1,11.7% (inactive)
8,CCCCCCCCc1ccc(C(=O)Nc2cccc(O)c2)cc1,109% (inactive)
9,Clc1ccc(-c2nc3c4c(-c5ccccc5)c(-c5ccccc5)n(Cc5ccccc5)c4ncn3n2)cc1,-10.2% (active)
10,Nc1nn2c(-c3cc4cc(Br)ccc4oc3=O)ccnc2c1N=Nc1ccc(S(N)(=O)=O)cc1,58.9% (inactive)
11,Cc1ccc(C(=O)Nc2cc(-n3ccnc3)cc(C(F)(F)F)c2)cc1-n1cc(-c2cnc3cccnn23)nn1,124% (inactive)
12,Cc1cccc(C)c1Nc1nnc(-c2c[nH]c3ccccc23)o1,76.9% (inactive)
13,COc1cc(CNC(=O)C[C@H](C)CCC=C(C)C)ccc1OCc1cn(-c2cccc(C(F)(F)F)c2)nn1,89% (inactive)
14,CC1=C(C(=O)OCc2ccccc2)C(c2ccc(N(C)C)cc2)n2c(nc3ccccc32)N1 (stereo not drawn),95.4% (inactive)
15,CCc1ccc(SC2c3cc(OC)ccc3Oc3nc(N)c(C#N)c(N)c32)cc1 (stereo not drawn),-23.3% (active)
16,CCCn1c(NC(=O)c2cccc(C(N)=O)c2)nc2cc(CN3CCCCC3)ccc21,83.4% (inactive)
17,C/C(=N/O)c1ccc(NC(=O)CSc2nnc(-c3ccc(-c4nc5ccc(Cl)cc5[nH]4)cc3)o2)cc1,39.6% (inactive)
18,CC[C@@]12CC(C(=O)OC)=C3Nc4cc5c(cc4[C@@]34CCN(C[C@H]3O[C@H]31)[C@@H]24)[C@@H]1[C@H](O5)[C@@H](O)[C@@]2(CC)CC(C(=O)OC)=C3Nc4cc(O)ccc4[C@@]34CCN1[C@@H]24,-32.4% (active)
19,N#Cc1c(-c2ccc(F)cc2)nc(SCc2ccccc2)nc1N1CCNCC1,-67.9% (active)
